Test [1] deals with Estrogen receptor (Homo sapiens) (UniProt P03372). Kind of test: CCTE_Deisenroth_AIME_384WELL_LUC_Shift: CCTE's 384-well Estrogen Receptor Transactivation Assay with AIME metabolic competence data shift (ERTA luciferase; difference in metabolism positive and negative), Deisenroth Lab (AID 2284041; active means hit-call score of the fitted dose curve at least 0.9, where 1 is the maximum; inactive means score below 0.9;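 further: shift is response with S9 minus without S9 so positive means metabolism raised ER signal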). An outline of the steps: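 Test chemicals (0.002–200 uM, 10-point) were pre-incubated 2 h with alginate microspheres containing phenobarbital/beta-naphthoflavone-induced male Sprague Dawley rat liver S9 or water, then medium was transferred to VM7Luc4E2 cells for 24 h luciferase readout; shift = S9-positive minus S9-negative normalized response.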
Chain of Estrogen receptor (Homo sapiens) (P03372 whole entry, looked up): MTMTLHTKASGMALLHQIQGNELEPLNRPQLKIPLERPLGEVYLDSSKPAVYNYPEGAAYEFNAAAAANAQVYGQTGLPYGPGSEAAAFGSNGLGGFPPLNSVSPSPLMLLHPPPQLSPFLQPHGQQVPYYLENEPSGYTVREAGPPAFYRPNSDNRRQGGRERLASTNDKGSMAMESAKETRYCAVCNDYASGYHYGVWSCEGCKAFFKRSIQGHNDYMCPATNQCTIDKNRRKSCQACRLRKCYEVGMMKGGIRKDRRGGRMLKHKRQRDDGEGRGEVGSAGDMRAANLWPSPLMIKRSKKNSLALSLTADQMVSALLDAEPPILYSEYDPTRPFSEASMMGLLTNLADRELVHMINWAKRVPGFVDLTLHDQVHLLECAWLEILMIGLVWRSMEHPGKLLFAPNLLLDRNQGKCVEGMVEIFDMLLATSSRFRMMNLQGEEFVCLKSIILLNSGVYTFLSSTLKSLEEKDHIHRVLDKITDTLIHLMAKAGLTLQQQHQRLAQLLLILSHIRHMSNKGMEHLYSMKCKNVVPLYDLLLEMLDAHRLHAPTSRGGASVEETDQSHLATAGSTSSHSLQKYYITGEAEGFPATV

Test [2] is described as follows: CCTE_Shafer_MEA_acute_AB: CCTE's Alamar Blue Assay for Cytotoxicity in the Neural Acute Assay, Shafer Lab (AID 2284069).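 Further: active compounds lower the viability signal compared with DMSO wells.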 An outline of the steps: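 Resazurin reduction (CellTiter Blue, 1:6 in fresh medium) read at ex 544/em 590 nm marks viability loss relative to DMSO. Cells: primary rat cortical neuron networks on microelectrode arrays, treated after baseline recording at 13 or 15 days in vitro.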

For a further test, the system named is DIO2 (gene 1734). Kind of test: CCTE_GLTED_hDIO2: CCTE's human Deiodinase 2 (DIO2) Inhibition Assay, Great Lakes Toxicology and Ecology Division (GLTED) Lab (AID 2284050). An outline of the steps: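 Triplicate cell-free incubations (3 h) of human DIO2 with chemical preceded colorimetric Sandell-Kolthoff quantitation of liberated iodide; DMSO served as negative control for curve fitting.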

A further test concerns DIO3 (gene 1735). Kind of test: CCTE_GLTED_hDIO3: CCTE's human Deiodinase 3 (DIO3) Inhibition Assay, Great Lakes Toxicology and Ecology Division (GLTED) Lab (AID 2284055).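 On AC50: potency is for inhibition seen as loss of released iodide signal.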 An outline of the steps: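 Steps: incubate adenovirus-produced hDIO3 with chemical for 3 hours; detect freed iodide via cerium-arsenic Sandell-Kolthoff colorimetry; compare with DMSO baseline.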
Test [3] can be described thus: CCTE_Shafer_MEA_acute_LDH: CCTE's Lactate Dehydrogenase Assay for Cytotoxicity in the Neural Acute Assay, Shafer Lab (AID 2284086).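 Further: active means LDH release rises above DMSO vehicle level.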 An outline of the steps:
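Cytotoxicity readout: spectrophotometric LDH activity in supernatant of rat primary cortical neurons, post-plating day 13 or 15, sampled after 40 min compound exposure; signal gain relative to DMSO baseline.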

Test [4] is described as follows: CCTE_Shafer_MEA_dev_burst_rate: CCTE's Neural Network Formation Assay for Burst Rate, Shafer Lab (AID 2284042; active means hit-call score of the fitted dose curve at least 0.9, where 1 is the maximum; inactive means score below 0.9). An outline of the steps: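 Exposure ran continuously over 12 days of network development in rat cortical cultures, with compound refreshed during full media changes on DIV 5 and 9. Single-electrode bursts per recording time, well-mean over active electrodes, trapezoidal AUC across days 5–12, fitted downward relative to DMSO.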

Test [5] in a line: CCTE_Shafer_MEA_dev_burst_duration_mean: CCTE's Neural Network Formation Assay for Mean Burst Duration, Shafer Lab (AID 2284045; active means hit-call score of the fitted dose curve at least 0.9, where 1 is the maximum; inactive means score below 0.9). An outline of the steps:
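Mean single-electrode burst duration (first to last spike), averaged over bursting electrodes per well, then integrated as area-under-curve across recordings at days 5, 7, 9 and 12. Rat cortical cultures on MEAs, compound present from plating, refreshed at feeds.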

Test [6] can be described thus: CCTE_Shafer_MEA_dev_interburst_interval_mean: CCTE's Neural Network Formation Assay for Mean Interburst Interval, Shafer Lab (AID 2284046; active means hit-call score of the fitted dose curve at least 0.9, where 1 is the maximum; inactive means score below 0.9;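 further: curve fitted for decrease in interburst interval relative to DMSO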). The procedure, abridged: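 Primary rat cortical neurons on PEI-coated 48-well MEA plates (laminin added with cells at plating) (16 electrodes/well), exposed from plating day 0 with renewal at DIV 5 and 9. Mean inter-burst interval averaged over bursting electrodes, AUC across days 5, 7, 9, 12; DMSO baseline.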

A short description of test [7]: CCTE_Shafer_MEA_dev_inter_network_spike_interval_mean: CCTE's Neural Network Formation Assay for Mean Inter-network Spike Interval, Shafer Lab (AID 2284047; active means hit-call score of the fitted dose curve at least 0.9, where 1 is the maximum; inactive means score below 0.9). An outline of the steps: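 Mean time between consecutive network-spike peaks, recorded extracellularly (adaptive spike detection) on DIV 5, 7, 9 and 12, summarized as trapezoidal AUC. Rat cortical cultures on MEAs dosed continuously days 0–12, re-dosed at feeds; loss-of-signal fit relative to DMSO.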

Test [8] is described as follows: CCTE_Shafer_MEA_dev_network_spike_peak: CCTE's Neural Network Formation Assay for Mean Number of Electrodes in Network Spike, Shafer Lab (AID 2284049; active means hit-call score of the fitted dose curve at least 0.9, where 1 is the maximum; inactive means score below 0.9). An outline of the steps:
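Rat cortical primary culture, 1.5 x 10^5 cells/well, 48-well MEA (16 electrodes/well). Dosing day 0 through DIV 12, full media/compound exchange DIV 5, 9. AxIS adaptive spike detection; AUC over days 5/7/9/12; loss-of-signal vs DMSO.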

Test [9] can be described thus: CCTE_Shafer_MEA_dev_spike_duration_mean: CCTE's Neural Network Formation Assay for Mean Spike Duration, Shafer Lab (AID 2284051; active means hit-call score of the fitted dose curve at least 0.9, where 1 is the maximum; inactive means score below 0.9). An outline of the steps: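 Spontaneous activity was recorded on days 5, 7, 9 and 12 from rat cortical cultures grown on microelectrode arrays and dosed continuously from day 0, with media and compound renewed after the DIV 5 and 9 recordings. Network-spike duration was collapsed by area under the curve.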

The nature of test [10]: CCTE_Shafer_MEA_dev_per_network_spike_spike_number_mean: CCTE's Neural Network Formation Assay for Mean Number of Spikes in a Network Spike, Shafer Lab (AID 2284053; active means hit-call score of the fitted dose curve at least 0.9, where 1 is the maximum; inactive means score below 0.9). An outline of the steps:
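Mean spike count within each network spike, taken in a 0.05 s window at its peak, was recorded on days 5, 7, 9 and 12 and integrated as trapezoidal area under the curve. Rat cortical cultures on MEA plates received continuous compound from day 0, refreshed at medium changes on DIV 5 and 9.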

Test [11] is described as follows: CCTE_Shafer_MEA_dev_per_network_spike_spike_percent: CCTE's Neural Network Formation Assay for Percent of Spikes in a Network Spike, Shafer Lab (AID 2284054; active means hit-call score of the fitted dose curve at least 0.9, where 1 is the maximum; inactive means score below 0.9). The procedure, abridged: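 Metric: fraction of spikes falling in a 0.05 s window at network-spike peaks. Recordings were made on days 5, 7, 9 and 12 and collapsed by trapezoidal AUC. Cultures were rat cortical neurons on MEA plates, dosed continuously from plating, re-dosed at media changes.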

A short description of test [12]: CCTE_Shafer_MEA_dev_mutual_information_norm: CCTE's Neural Network Formation Assay for Mutual Information Normalization, Shafer Lab (AID 2284091; active means hit-call score of the fitted dose curve at least 0.9, where 1 is the maximum; inactive means score below 0.9). An outline of the steps:
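Shared information across electrodes, tracked on days 5, 7, 9 and 12 of network development and collapsed as trapezoidal area under the curve. Rat cortical cultures were treated continuously from plating, with treatment renewed at feeds on DIV 5 and 9; DMSO baseline, negative-direction fit.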

Results filed as inconclusive are left out. Calls of active or inactive are those of the source. How the source made its calls, unless noted: active means hit-call score of the fitted dose curve at least 0.9, where 1 is the maximum; inconclusive means response in the unintended direction; inactive means score below 0.9.

For the compound `CCOP(=S)(OCC)SCSP(=S)(OCC)OCC`, the outcome in test [1] and in [2] was inactive.
Take `CC(C)(c1ccccc1)c1ccc(O)c(C(C)(C)c2ccccc2)c1`: the outcome in [1], in test [2] and in test [3] was inactive. The AC50 – broadly, the concentration at which the activity in the assay is half-maximal – was 91.9 µM (active) in the test with DIO2 (gene 1734) and 17.3 µM (active) in the test with DIO3 (gene 1735).
Turning to `CC(C)(OO)c1ccccc1`, the outcome in test [2] and in [3] was inactive.
For the compound `COP(=O)(OC)OC`, the result in [1] was inactive.
Regarding `ClC(Cl)=C(Cl)C(Cl)=C(Cl)Cl`, the result in test [1] was inactive.
With `O=C(O)C(F)(F)C(F)(F)C(F)(F)C(F)(F)C(F)(F)C(F)(F)F`, the outcome in [4], in [5], in test [6], in test [7], in [8] and in [9] was inactive. The compound was classed as inactive in test [10], in test [11] and in test [12].
In the case of `C[C@]12CCC(=O)C[C@@H]1CC[C@@H]1[C@@H]2CC[C@]2(C)[C@@H](O)CC[C@@H]12`, the call in test [2] and in [3] was inactive.
As to `CNC(=O)O/N=C/C(C)(C)S(C)=O` (configuration not stated), in test [1], the outcome was inactive.
For the compound `NC(=O)O`, in test [1], the outcome was inactive.
Take `Clc1ccc(COC(Cn2ccnc2)c2ccc(Cl)cc2Cl)cc1` (configuration not stated): in the test with DIO2 (gene 1734), the AC50 is 95.2 µM (active). Also, the compound was called inactive with DIO3 (gene 1735).
With `O=C1C(Cl)=C(Cl)C(=O)c2ccccc21`, the outcome in [1] was inactive. The AC50 is 26.8 µM (active) with DIO2 (gene 1734) and 11.3 µM (active) in the test on DIO3 (gene 1735).
`CC(C)(C)CC(C)(C)c1ccc(O)cc1`: the half-maximal activity concentration (AC50) was 105 µM (active) in the test on DIO2 (gene 1734) and 82 µM (active) in the test with DIO3 (gene 1735). The outcome in [2] and in [3] was inactive.
Take `CCCCCCCCc1ccc(O)cc1`: the AC50 is 151 µM (active) in the test with DIO2 (gene 1734) and 19.9 µM (active) with DIO3 (gene 1735). Besides, the compound was classed as inactive in [2] and in [3].
Consider `CCOC(=O)Nc1cccc(OC(=O)Nc2ccccc2)c1`, for which, in [1], the result was inactive.
For `CCN1CCC2(CC1)COc1cc3c(cc12)N(C(=O)c1ccc(-c2ccc(-c4nnc(C)o4)cc2C)cc1)CC3`, the AC50 in test [2] was 17.2 µM (active).
`CC(=O)c1cc(C(C)(C)C)cc2c1CCC2(C)C`: the outcome in test [1] was inactive.
Take `Cl/C=C\C[N+]12CN3CN(CN(C3)C1)C2`: in the test with DIO2 (gene 1734), the result was inactive. In addition, the AC50 with DIO3 (gene 1735) is 100 µM (active).
On to `CCC(C)(C)c1ccc(O)c(C(C)(C)CC)c1`, for which the result in test [1] and in test [3] was inactive. For the same compound, the AC50 with DIO2 (gene 1734) is 79 µM (active); in the test with DIO3 (gene 1735) it was 18.9 µM (active); in test [2], 35.4 µM (active).
As to `CC12CC1(C)C(=O)N(c1cc(Cl)cc(Cl)c1)C2=O` (configuration not stated), the compound was called inactive in the test with DIO2 (gene 1734) and in the test with DIO3 (gene 1735).
Turning to `O=C(Nc1ccc2[nH]ccc2c1)c1cc2cc(F)ccc2n1Cc1cccc(F)c1`, the compound was classed as inactive in test [2] and in test [3].
Take `COC(=O)Cc1ccccc1`: the call in test [2] and in [3] was inactive.
For `C=CC(=O)OCCCCCC(C)C`, the concentration at half-maximal activity (AC50) in the test with DIO2 (gene 1734) is 21.1 µM (active); in the test with DIO3 (gene 1735), 35.4 µM (active).
With `CC(C)(c1ccc(OCC2CO2)cc1)c1ccc(OCC2CO2)cc1` (configuration not stated), the figures for the AC50 in the test on DIO2 (gene 1734) and with DIO3 (gene 1735) were 3.76 µM (active) and 3.62 µM (active), respectively.

Values taken from PubChem BioAssay (EPA / NIEHS).
